Results filed as inconclusive are left out. A call without a number means that no potency is given here. Activity calls are given as the source filed them. The call rests on the fitted dose curve; in most records, active means well fitted inhibition curve with a large enough effect in the repeat runs; inconclusive means weak or mixed curves; inactive means flat fitted curve, though single readings scatter.
Molecular target: Luciferin 4-monooxygenase (Photinus pyralis) (UniProt P08659)
Experiment: qHTS assay to identify small molecule inhibitors of firefly luciferase (AID 1224835); further: nearly all actives have a fitted effect of over 25% in size
Details: purified P. pyralis luciferase, luminescence inhibition; series mostly up to 115 µM
Excerpt: U.S. Tox21 Program National Center for Advancing Translational Sciences [NCATS] NIH Chemical Genomics Center [NCGC] U.S. Environmental Protection Agency [EPA] National Institutes of Environmental Health Sciences [NIEHS] National Toxicology Program [NTP] U.S. Food and Drug Administration [FDA] Tox21 Assay Overview: Firefly (Photinus pyralis) luciferase is one of the most commonly used transcriptional reporters. Firefly luciferase reporter-gene assays are generally considered one of the most sensitive assay types (Wood, 1995; Wood, 1998). However, it was initially observed, in 1991, by Thompson et al., that compounds that resemble the substrates of firefly luciferase (FLuc) can act as competitive inhibitors of the enzyme, and that these compounds, upon interaction with luciferase in the cell, can actually stabilize the protein and increase its half-life. Previous profiling work by other groups to determine the prevalence of compounds that affect FLuc enzymatic activity (PubChem AID 411) identified that ~3% of the MLSMR library (then at ~72K) inhibited FLuc. […] Thus the Tox21 10K library is profiled for activity against FLuc using a biochemical assay of purified FLuc and KM concentrations of FLuc substrates (D-luciferin and ATP).
These assay plates were then treated with 23nL of compound or DMSO using a Kalypsys pin tool, which allows for delivery of a 6-point interplate titration of each compound to the assay plate (quantitative HTS.) 1 uL of firefly luciferase mix (containing 50 mM Tris acetate, pH 7.6, 0.04 uM P. pyralis luciferase, 0.01% Tween, 0.05% BSA and dH2O) was then delivered by FRD to each well. Luciferase activity was then measured using a ViewLux CCD imager.

Sequence of Luciferin 4-monooxygenase (Photinus pyralis) (P08659 whole entry, looked up): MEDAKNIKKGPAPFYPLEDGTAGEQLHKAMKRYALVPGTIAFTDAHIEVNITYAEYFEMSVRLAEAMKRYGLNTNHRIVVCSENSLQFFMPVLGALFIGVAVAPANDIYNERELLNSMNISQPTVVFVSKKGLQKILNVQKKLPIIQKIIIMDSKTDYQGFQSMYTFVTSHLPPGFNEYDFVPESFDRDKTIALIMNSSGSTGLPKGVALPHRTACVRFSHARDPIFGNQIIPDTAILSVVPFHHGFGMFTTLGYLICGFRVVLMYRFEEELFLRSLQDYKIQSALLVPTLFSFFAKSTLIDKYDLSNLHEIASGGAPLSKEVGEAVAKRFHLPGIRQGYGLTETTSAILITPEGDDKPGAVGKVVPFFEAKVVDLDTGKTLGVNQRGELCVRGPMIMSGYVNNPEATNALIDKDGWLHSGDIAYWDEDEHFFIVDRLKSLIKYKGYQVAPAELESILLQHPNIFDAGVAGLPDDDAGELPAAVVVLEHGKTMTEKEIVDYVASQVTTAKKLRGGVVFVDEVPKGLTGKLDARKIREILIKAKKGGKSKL

Row | SMILES | Potency | activity change, negative = inhibition
1 | O=C(O)c1ccco1 | inactive | 
2 | COc1cc2nc(N(C)CCCNC(=O)C3CCCO3)nc(N)c2cc1OC (stereo not given) | inactive | 
3 | O=C(O)c1nc(Cl)c(Cl)c(Cl)c1Cl | inactive | 
4 | Cc1ccc(C(C)OC(=O)C2(C)CCC(C(=O)O)C2(C)C)cc1 (stereo not given) | inactive | 
5 | C1CCCNCCC1 | inactive | 
6 | CCOc1ccc(N=Nc2ccc(/C=C/c3ccc(N=Nc4ccc(OCC)cc4)cc3S(=O)(=O)O)c(S(=O)(=O)O)c2)cc1 | inactive | 
7 | CCNc1cc(O)ccc1C | inactive | 
8 | CC(C)(COC(=O)c1ccccc1)COC(=O)c1ccccc1 | inactive | 
9 | COc1ccnc(CS(=O)c2nc3ccc(OC(F)F)cc3[nH]2)c1OC (stereo not given) | inactive | 
10 | C[C@@H]1C[C@H]2O[C@@]3(O[C@@H]2C(C)(C)O)[C@H](O)[C@@]2(C)[C@@H]4CC[C@H]5C(C)(C)[C@@H](O[C@@H]6OC[C@@H](O)[C@H](O)[C@H]6O)CC[C@@]56C[C@@]46CC[C@]2(C)[C@@H]13 | inactive | 
11 | O=[N+]([O-])c1ccc2[nH]ncc2c1 | inactive | 
12 | c1ccc(CNCCNCc2ccccc2)cc1 | inactive | 
13 | CN(Cc1ccc(C(C)(C)C)cc1)Cc1cccc2ccccc12 | inactive | 
14 | C[C@@H]1C[C@H]2[C@@H]3CCC4=CC(=O)C=C[C@]4(C)[C@@]3(F)[C@@H](O)C[C@]2(C)[C@@]1(O)C(=O)COC(=O)c1ccncc1 | inactive | 
15 | O=C(Nc1ccc(S(=O)(=O)N2CCOCC2)cc1)c1cc(Cl)ccc1NS(=O)(=O)c1ccc(Cl)s1 | inactive | 
16 | ClCCOCCOCCCl | inactive | 
17 | CCN(CC)CCNc1ccc(CNC=O)c2sc3ccc(OC)cc3c(=O)c12 | inactive | 
18 | CCCCC(=O)OCC(=O)[C@H]1[C@H](C)C[C@H]2[C@@H]3C[C@H](F)C4=CC(=O)C=C[C@]4(C)[C@@]3(F)[C@@H](O)C[C@@]21C | inactive | 
19 | Cc1nn(C)c(Oc2ccccc2)c1/C=N/OCc1ccc(C(=O)OC(C)(C)C)cc1 | inactive | 
20 | CCCCCCCCCCO[C@@H]1O[C@H](CO)[C@@H](O)[C@H](O)[C@H]1O | inactive | 

Row | SMILES | Potency | activity change, negative = inhibition
21 | CCOC(=O)Cc1cccc2ccccc12 | inactive | 
22 | O[C@@H](COc1cccc2ncccc12)CN1CCN(C2c3ccccc3[C@@H]3[C@H](c4ccccc42)C3(F)F)CC1 (stereo not given in full) | inactive | 
23 | CCCCC/C=C\C/C=C\CCCCCCCC(=O)NC(C)c1ccccc1 (stereo not given) | inactive | 
24 | CCN(CC)c1ccc(C(=C2C=CC(=[N+](CC)CC)C=C2)c2cc(S(=O)(=O)O)ccc2S(=O)(=O)[O-])cc1 | 12.3 µM (active) | 
25 | O=C1C(O)=C(O)C(=O)C(O)=C1O | inactive | 
26 | O=C(OCCc1ccccc1)c1ccccc1 | 1 µM (active) | 
27 | O=[N+]([O-])c1cccc(S(=O)(=O)O)c1 | inactive | 
28 | N=c1ccn2c(n1)O[C@H]1[C@H](O)[C@@H](CO)O[C@H]12 | inactive | 
29 | CCOC(=O)C1=C[C@]2(CC)CCCN3CCc4c(n1c1ccccc41)[C@@H]32 | inactive | 
30 | O=C(O)C1(C(=O)Nc2ccc(Cl)cc2Cl)CC1 | 6.33 µM (active) | 
31 | O=C(O)c1ccc(S(=O)(=O)O)cc1C(=O)O | inactive | 
32 | O=C1OC(=O)C2C3C=CC(C3)C12 (stereo not given) | inactive | 
33 | Cc1[nH]c(C)c(Cl)c(=O)c1Cl |  | -1.3% [at 23.6 µM] (inactive)
34 | Nc1c(CC(=O)O)cccc1C(=O)c1ccc(Br)cc1 | inactive | 
35 | O=C(OCCCCCCOC(=O)c1ccccc1)c1ccccc1 | inactive | 
36 | Cc1ccccc1S(=O)(=O)O | inactive | 
37 | CCCOC(C(=O)OC1CCN(C)CC1)(c1ccccc1)c1ccccc1 | inactive | 
38 | C[Si](C)(CCCN)O[Si](C)(C)CCCN | inactive | 
39 | CCCCCCCCCc1ccc(OCCOCCO)cc1 | inactive | 
40 | CCCCOC(=O)CCCCCCCC(=O)OCCCC | inactive | 

Reference: PubChem BioAssay (Tox21)
